Compounds with a hit are over-represented: about 19% of the library has one in this group of screens.
TDP1 cell CPT = qHTS for Inhibitors of human tyrosyl-DNA phosphodiesterase 1 (TDP1): qHTS in cells in presence of CPT; AID 686979, 2013; chicken DT40 Tdp1-/-;hTDP1 cells + 20 nM CPT, ATP luminescence, 48 h; Potency, µM (series often up to 46.2 µM), for the others: top-dose activity change, negative = growth inhibition, hits mostly inhibitors; actives 12% (n = 420,000); also: potency is read from the fitted curve at half-maximal effect; nearly all actives have a fitted effect of over 55% in size
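Cell growth measured by CellTiter-Glo luminescence after a minimum 48 h, 37 C compound exposure with 20 nM CPT in Tdp1-knockout DT40 cells stably expressing hTDP1, seeded 400/well; qHTS titration format.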
HT1080 IDH1KD tx = qHTS for induction of synthetic lethality in tumor cells producing 2HG: qHTS for the HT-1080-IDH1KD cell line; Potency, µM (top dose mostly 46.1 µM), for inactives: at the top dose activity, negative = toxicity, usual class: cytotoxic; actives 2% (n = 360,000); AID 686971, 2013; HT-1080 IDH1 knockdown viability, ATP luminescence, 48 h;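 also: potency is read from the fitted curve at half-maximal effect; 0% = DMSO wells and -100% = cell-free medium wells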
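Using the IDH1-knockdown HT-1080 line run in the same batch and compound series as the NT line, viability after 48 h at 37 °C was determined by CellTiter-Glo luminescence and expressed as % activity.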
ELG1 repair inh = qHTS screen for small molecules that inhibit ELG1-dependent DNA repair in human embryonic kidney (HEK293T) cells expressing luciferase-tagged ELG1; HEK293T ELG1-luciferase reporter, luminescence, 16 h; DNA damage induced by 5-fluorouridine; Potency, µM (series often up to 46.1 µM), for the others: top-dose activity change, negative = inhibition, actives largely listed as inhibitors; actives 2.3% (n = 330,000); also: potency is read from the fitted curve at half-maximal effect; nearly all actives have a fitted effect of over 55% in size
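Step one: seed 2,000 cells per well. Step two: pin-transfer compound or DMSO alongside 5-fluorouridine. Step three: incubate 16 hr, 37 °C, 5% CO2. Step four: add ONE-Glo, wait 30 min, read luminescence.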
IL1B secr inh = qHTS for Inhibitors of Inflammasome Signaling: IL-1-beta AlphaLISA Primary Screen; activity change, % at 57.5 µM; THP-1 LPS/ATP IL-1B secretion, AlphaLISA, 16 h; hits give low values; AID 743279, 2014; actives 4.7% (n = 360,000); in the data active = activity change below about -50%; inconclusive = mostly about -30% to -49%
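Secreted IL-1B measured by AlphaLISA bead assay after 16 h compound exposure of THP-1 cells; compounds (final up to 57.5 uM) added 1 h before LPS (250 ng/mL) and ATP (1.25 mM) stimulation; lower signal means less secretion.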
HT1080-NT tox = qHTS for induction of synthetic lethality in tumor cells producing 2HG: qHTS for the HT-1080-NT fibrosarcoma cell line; HT-1080-NT fibrosarcoma viability, CellTiter-Glo ATP luminescence, 48 h; Potency, µM (doses to about 46.1 µM), without a hit: top-dose activity, negative = less viability, usual class: cytotoxic; actives 1.6% (n = 360,000);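 also: NT is the 2HG producing partner of a matched IDH1 knockdown line; potency is read from the fitted curve at half-maximal effect; 0% = DMSO-treated cells and -100% = media-only wells without cells; nearly all actives have a fitted effect of over 55% in size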
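HT-1080-NT; 750 cells/well; 5% FBS RPMI; 48 h compound, 37 degrees C; CellTiter-Glo luminescence; curve fitting and curve-class assignment.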
DT40 TDP1 no CPT = qHTS for Inhibitors of human tyrosyl-DNA phosphodiesterase 1 (TDP1): qHTS in cells in absence of CPT | Potency, µM (doses to about 46.2 µM), for inactives: at the highest dose activity change, negative = growth inhibition, usual class: inhibitors | actives 15% (n = 420,000) | DT40 Tdp1-/- hTDP1 cells, no CPT, ATP luminescence, 48 h; also: potency is read from the fitted curve at half-maximal effect; nearly all actives have a fitted effect of over 55% in size
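Luminescent ATP content (CellTiter-Glo) served as the growth readout. Knockout chicken DT40 cells expressing human TDP1 were exposed to compounds without camptothecin for a minimum 48 hr at 37 °C.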
* = called active by the depositor; ? = inconclusive; / = not tested or not shown. Unless noted, calls follow the shape of the dose curve; as a rule, active = well fitted curve in the direction sought with a large enough effect; inconclusive = small, poorly fitted or top-dose-only effect, or another doubt; inactive = no such curve, though single readings can be large; an effect the other way counts as inactive or inconclusive. Unless noted, % is scaled to controls: 0 for no effect and ±100 for the full control effect.

SMILES | TDP1 cell CPT | HT1080 IDH1KD tx | ELG1 repair inh | IL1B secr inh | HT1080-NT tox | DT40 TDP1 no CPT
COc1cc(/C=N/Nc2nc3ccccc3s2)ccc1OC(=O)c1ccccc1F | 6.5µM* | ? | ? | -71* | -18% | 4.6µM*
C#CCOc1c(/C=C\c2nc(O)c([N+](=O)[O-])c(=O)[nH]2)cc(Br)cc1OC | 11% | 6% | 4% | -13 | 13% | 1%
Cn1c(SCC(=O)NNC(=O)c2ccccc2)nnc1C1CC1 | -5% | 8% | -1% | 7 | 8% | 0%
CC1(C)CC(=O)C2=C(C1)OC(N)=C(C#N)C2c1cn(-c2ccccc2)nc1-c1ccccc1 (stereo not drawn) | ? | ? | ? | -54* | 15µM* | ?
COc1cc(C(=O)N2CCN(S(=O)(=O)c3ccc(C)cc3)CC2)ccc1OCC(=O)N1CCOCC1 | 2% | 9% | / | 0 | 2% | -8%
CCOc1ccc(-c2nc(CSCC(=O)N3CCN(c4ccc(F)cc4)CC3)c(C)o2)cc1 | -18% | / | / | / | / | -22%
Nc1nc2ccccc2n1CCOc1ccc(Cl)cc1 | ? | ? | -16% | -24 | ? | ?
O=c1c2cc(NC(=S)N3CCC(N4CCCCC4)CC3)ccc2nc2n1CCCCC2 | 5% | -24% | 27% | 5 | ? | -4%
Cc1c(C(=O)NCc2ccc(Cl)c(Cl)c2)sc(=O)n1Cc1ccc(C(=O)N(C)C)cc1 | 15µM* | -23% | / | ? | -23% | 10µM*
O=C(c1ccc(F)cc1)N1CCN(c2ccccn2)CC1 | 0% | 0% | -18% | 21 | -1% | -4%
CCNC(=O)c1c(NC(=O)c2nc(SC)ncc2Cl)sc2c1CCCC2 | -25% | / | / | / | / | ?
CCC(=O)NC(=S)Nc1ccc(NC(=O)COc2ccc(Cl)cc2Cl)cc1 | 16µM* | -6% | 5% | -10 | -11% | 8.2µM*
O=c1[nH]c(/C=C/c2ccccc2F)nc2ccccc12 | 2.9µM* | 5.8µM* | ? | 34 | ? | 2.9µM*
COc1ccc2c(CN(Cc3ccccc3)Cc3ccccc3)cc(=O)oc2c1 | 16µM* | -17% | / | 25 | -19% | ?
CCN(CC)C(=N)/C(C#N)=N/Nc1ccc(C)cc1 | 10% | -5% | ? | -54* | -8% | -29%
CCOC(=O)Cc1csc(NC(=O)CCCCCN2C(=O)c3ccccc3C2=O)n1 | -1% | 6% | 6% | -56* | 5% | -24%
N#Cc1nc2ccccc2n1OCc1ccccc1 | -1% | -22% | / | ? | 4% | ?
CC(Oc1ccc(-c2ccccc2)cc1)C(=O)N/N=C/c1cccnc1 (stereo not drawn) | -9% | -19% | 7% | 15 | -4% | -17%
Cc1ccc(N2CCN(C(=O)c3c(C)oc4ncnc(N5CCCCC5)c34)CC2)c(C)c1 | 16µM* | / | / | / | / | 7.3µM*
O=C(CCN1Cc2ccccc2C1)c1ccc2c(c1)OCCO2 | 3.7µM* | 11µM* | 2% | -90* | ? | 5.2µM*
CCCc1cc2nnc(SCC(=O)N(C)C3CCCCC3)n2c(N)n1 | 1% | 19% | -8% | -7 | 14% | -12%
C=CCN1C(=O)C(CC(=O)Nc2ccc(OCCC)cc2)N(CCCN2CCN(Cc3ccccc3)CC2)C1=S (stereo not drawn) | 23µM* | 16µM* | ? | -67* | 16µM* | 21µM*

Bioassay records from PubChem.
